# Laboratory results reported in PubChem BioAssay AID2314 (National Center for Advancing Translational Sciences (NCATS), 2010).
# Hit rate of the full screen: of about 300,000 compounds, about 37,000 (12%) were called active. Shown is part of a subset that was picked to be rich in actives. Unmarked numbers belong to inactive results. Cut-off read from the data, not from the text of the source: active = max response mostly above about 13% (no sharp cut-off); inactive = mostly below about 14%.
# Assay: Cycloheximide Counterscreen for Small Molecule Inhibitors of Shiga Toxin; note: read at 38.3 µM for the half of the compounds with a filed dose; 0% is about no effect
# Settings: cell reporter, cycloheximide protein synthesis inhibition counterscreen; hits give high values
row,SMILES,max response
1,CC(C)OC(=O)c1c(NC(=O)c2ccco2)sc2c1CCCC2,-0.728%
2,Cn1c(=O)oc2cc(S(=O)(=O)NCCC(=O)NCc3ccccc3Cl)ccc21,-6.54%
3,O=C(Nc1ccc(Cl)c(Cl)c1)N1CC=C(c2ccccc2)CC1,4.38%
4,COc1ccc(S(=O)(=O)N(CC(=O)N/N=C/c2ccc(C(=O)O)cc2)Cc2ccccc2)cc1OC,-6.63%
5,O=C(CCCOc1ccc(Cl)cc1Cl)NNC(=O)C1CCC1,3.02%
6,COc1ccc2nc(SCC(=O)Nc3c(C)cc(C)cc3C)[nH]c2c1,-5.11%
7,CC1=C(C(N)=O)C(c2ccc(Br)cc2)n2ncnc2N1 (stereo not drawn),-0.44%
8,Cc1ccc(C)c(N2CCN(C(=O)CCCCCn3c(=S)[nH]c4ccc(N5CCOCC5)cc4c3=O)CC2)c1,9.94%
9,CN(c1ccc(O)cc1)c1nc(-c2cccnc2)cs1,56.1% (active)
10,O=C(Oc1c(-c2ccco2)oc2ccccc2c1=O)c1cccnc1,12.7% (active)
11,CCCS(=O)(=O)Nc1ccc(-c2cn3c(n2)SCC3)cc1,1.28%
12,COc1ccccc1Nc1cc(C(=O)NCCCN(C)C2CCCCC2)c2ccccc2n1,-15.5%
13,CC(C)Cn1c(=O)c2ccccc2n2c(CCC(=O)NCc3ccccn3)nnc12,15.7%
14,CCCc1ccc(OCC(O)CN2CCN(C(=O)OCC)CC2)cc1 (stereo not drawn),-3.42%
15,CC(=O)Nc1ccc(Nc2c3ccccc3nc3ccccc23)cc1,-9.79%
16,Cc1ccc(N2CCN(C3=NC(=O)/C(=C\c4cccs4)S3)CC2)cc1,3.49%
17,CCOC(=O)C1(Cc2ccc(Cl)cc2)CCN(C(C)CCn2cccn2)CC1 (stereo not drawn),-3.1%
18,COC(=O)c1ccc(N2CCOCC2)c(NC(=O)c2ccc(Br)o2)c1,-2.23%
19,Cc1cccc(C(=O)OCC(=O)Nc2sc3c(c2C#N)CCC3)c1,-3.19%
20,FC(F)(F)c1cnc(Oc2ccccc2-c2nnc(-c3ccc(Cl)cc3)o2)c(Cl)c1,13.8% (active)
21,Cc1ccc2nc(-c3ccccn3)cc(C(=O)Nc3ccc4c(c3)OCO4)c2c1,20.8%
22,N=c1n(CCc2ccccc2)c2ccccc2n1Cc1ccccc1F,-8.79%
23,COc1ccc(CCNC(=S)NC(=O)/C=C/c2ccc(C)cc2)cc1OC,9.56%
24,CCC(CC)COC(=O)C1=C(C)NC(=O)NC1c1ccc([N+](=O)[O-])cc1 (stereo not drawn),-4.34%

row,SMILES,max response
1,Cc1[nH]c2c(C(=O)N3CCCC(CCC(=O)NCc4ccccc4F)C3)cccc2c1C (stereo not drawn),18.9% (active)
2,Cc1ccc(C)n1NC(=O)c1ccc([N+](=O)[O-])cc1,-0.957%
3,O=c1c2c(nc3nc[nH]n13)CCC2,-2.72%
4,COc1ccc([N+](=O)[O-])cc1NC(=O)CCc1ccccc1,-3.85%
5,CC1CN(C(=S)Nc2ccc(Br)cc2Cl)CC(C)O1 (stereo not drawn),0.924%
6,CNC(=O)/C(C#N)=C/c1c(F)cccc1Cl,15.7% (active)
7,CC(C)C(=O)N1c2ccccc2NC2=C(C(=O)CCC2)C1c1ccc(N(C)C)cc1 (stereo not drawn),21.8% (active)
8,O=[N+]([O-])c1cc(C(F)(F)F)ccc1NN=C1CCCC1,-3.4%
9,Cc1ccc(NC(=O)c2ccn(C(=O)Nc3ccccc3)n2)c(C)c1,43.3% (active)
10,CCn1nnnc1SCC(=O)Nc1ccc(N(C)C)cc1,25.2% (active)
11,Cc1ccc(-c2noc(C3CCCN(C(=O)c4cccc(Cl)c4)C3)n2)o1 (stereo not drawn),47.3% (active)
12,CC(C)(C)C(=O)OCc1nc(-c2ccc(O)c(O)c2)cs1,5.11%
13,CCC(=O)c1cn(CCOc2ccccc2OC)c2ccccc12,3.68%
14,COc1ccc(C)cc1S(=O)(=O)N1CCN(S(=O)(=O)c2cc(C(=O)O)ccc2C)CC1,1.26%
15,CCOc1cc2[nH]c(=O)n(Cc3ccc(C(=O)NCCCN4CCCC4=O)cc3)c(=O)c2cc1OCC,3.4%
16,Cc1sc2ncnc(Sc3nc4ccccc4s3)c2c1C,-3.1%
17,CN(CC#CCC(c1ccccc1)c1ccccc1)C(C)(C)C,-2.81%
18,CCC(NC(=O)C1CCCC1)c1ccc(C)cc1 (stereo not drawn),-1.61%
19,Cn1c(CCCOc2ccc(Cl)cc2Cl)n[nH]c1=S,16.1% (active)
20,Fc1ccc(COc2ccc(-c3nnco3)cc2)cc1,52.6% (active)
21,O=C(NCC1CCCO1)c1ccccc1-c1nc(-c2ccccc2Cl)no1 (stereo not drawn),27.4% (active)
22,Nc1nc(Nc2ccccc2)nc(NCCO)c1[N+](=O)[O-],0.849%
23,O=C(c1cccs1)N1CCCC(c2nc(-c3ccc(F)cc3)no2)C1 (stereo not drawn),26.6% (active)
24,O=c1c2c3c(sc2n(CCN2CCCC2)c(=O)n1Cc1ccccc1)CCCCC3,-3.62%

row,SMILES,max response
1,N#C/C(=C/c1ccc(Cl)cc1)NC(=O)c1ccccc1,17.9%
2,COc1cc(S(=O)(=O)Nc2ncn[nH]2)ccc1Cl,-1.79%
3,C#CCOc1ccc(/C=C2/C(=O)NN(c3ccccc3)C2=O)cc1OC,-3.05%
4,CCOC(=O)C1CCCN(C(=O)c2cncc(Br)c2)C1 (stereo not drawn),-3.79%
5,COc1ccc(N(CC(=O)N2CCCCCC2)S(=O)(=O)c2ccccc2)cc1,4.89%
6,CCc1ccc2oc(=O)cc(CN3CCCCC3C)c2c1 (stereo not drawn),10.3%
7,Nc1nc(SCC(=O)Nc2ccc(Cl)cc2C(F)(F)F)n[nH]1,-3.77%
8,O=C(C1=C[C@H](c2coc3ccccc3c2=O)C[C@H](OCc2ccc(CO)cc2)O1)N1CCN(Cc2ccccc2)CC1,1.24%
9,CCOc1ccc(/C=N/OCC(=O)NCc2cccs2)cc1,-5.69%
10,C=CCn1c(SCc2ccccc2)nc2c1c(=O)[nH]c(=O)n2C,-1.99%
11,Cc1ccc(C(=O)NC(=S)Nc2ccc(N3CCOCC3)cc2)cc1,13.6%
12,O=C(O)Cn1c(Cc2ccccc2)nc2ccccc21,1.69%
13,Cc1ccccc1N1CCN(C2CCCN(C(=O)c3cn4c(C)cccc4n3)C2)CC1 (stereo not drawn),-1.34%
14,Cc1cccc(C2C3=C(CCCC3=O)N=C3c4ccccc4C(=O)C32)c1 (stereo not drawn),-3.21%
15,O=C(COc1ccc(S(=O)(=O)N2CCCCC2)cc1)NCc1ccccn1,0.485%
16,Cc1nn(C)cc1S(=O)(=O)N1CCN(c2ccc(F)cc2)CC1,11.1%
17,c1ccc2cc3[nH]c(CN4CCCCC4)nc3cc2c1,31.1%
18,CNC(=O)/C(=C\C=C\c1ccccc1)NC(=O)c1ccc([N+](=O)[O-])cc1,-1.68%
19,CN(C)/C=N/c1cc(=O)n(C)c(=O)n1CC1CC1,-3.74%
20,Cc1cc(N2CCCC2)n2nc(C)c(-c3ccccc3)c2n1,6.19%
21,NC(=O)c1ccc(NC(=O)COC(=O)c2ccc([N+](=O)[O-])cc2)cc1,0.779%
22,CCOc1ccccc1CNS(=O)(=O)c1cc(-c2cc(C)no2)ccc1C,5.17%
23,COc1ccc(NCCc2ccccn2)cc1,30.6% (active)
24,O=C(CN1CCN(c2ccccc2)CC1)Nc1ccc(F)cc1,0.655%

row,SMILES,max response
1,CC(C)C(C)NC(=O)COc1ncnc2ccccc12 (stereo not drawn),-3.43%
2,Cc1cc(C)nc(NC(=O)Nc2ccccc2C(F)(F)F)n1,25.8% (active)
3,CC(C)n1c(=O)[nH]c2cc(C(=O)Nc3ccccc3)ccc21,-2.19%
4,CCCN1Cc2cccc(C(=O)Nc3ccc(S(=O)(=O)N4CCCCCC4)cc3)c2C1=O,-1.84%
5,O=C(O)/C=C/C(=O)NNc1ccc([N+](=O)[O-])cc1,10.2%
6,COc1ccc(C(=O)CC(=O)c2ccc(C)cc2)c(O)c1,20% (active)
7,O=C(NCC(c1cccs1)N1CCOCC1)c1cc(-c2ccccn2)nc2ccccc12 (stereo not drawn),-1.88%
8,CCNC(=O)COC(=O)/C=C/c1c(C)nn(Cc2cccc(OC)c2)c1Cl,-1.93%
9,COc1ccc(CN(C)C(=O)Cc2ccsc2)c(OC)c1OC,-2.85%
10,Cc1ccc(S(=O)(=O)N2CCN=C2SCc2c(F)cccc2Cl)cc1,0.957%
11,CS/C(=C\C(=O)c1ccco1)Nc1ccccc1Cl,38.1% (active)
12,CCCCCC1CC(COc2ccccc2)OC1=O (stereo not drawn),-2.67%
13,Cc1ccc(S(=O)(=O)N2CCN(C(=O)c3cccs3)CC2)cc1,-2.84%
14,C(=N/Nc1cc(N2CCOCC2)nc(N2CCOCC2)n1)/c1ccccc1,-4.51%
15,O=C(NCCc1ccc(Cl)cc1)c1cccc(N2CCCC2=O)c1,21.3% (active)
16,Cc1ccc(S(=O)(=O)N(CC(=O)NCCSC2CCCCC2)c2ccccc2F)cc1,-3.31%
17,CCOC(=O)Nc1ccc2c(c1)N(C(=O)CCCl)c1ccccc1[S@]2=O,4.2%
18,COc1ccc(OCc2cccc(C(=O)N3CCCC3)c2)cc1,59.3% (active)
19,C/C(=N/NC(=O)c1ccc(Br)o1)c1ccc(C)o1,78.1% (active)
20,COc1cc(CN2CCN(Cc3ccc(C)cc3)CC2)c([N+](=O)[O-])cc1OC,-2.69%
21,COc1cccc(OCCOc2cccc(/C=N/n3cnnc3)c2)c1,42.6% (active)
